{"source": "PubChem BioAssay AID463173", "about": "(ICCB-Longwood Screening Facility, Harvard Medical School, 2010)", "note": "Hit rate of the full screen: of about 52,000 compounds, about 4,300 (8.3%) were called active. This is one part of a sample in which actives are shown more often than they occur. Cut-off read from the data, not from the text of the source: active = survival mostly below about 52% (no sharp cut-off); inactive = mostly above about 56%.", "data": [{"system": "DeltatarO mutant", "experiment": "S. aureus survival, RN4220 and DeltatarO strains – OD600, teichoic acid synthesis inhibitors, primary screen (AID 463173)", "conditions": "S. aureus RN4220 wild type/DeltatarO growth, OD600, 18 h, active compounds read low, screened at 18.75 µg/mL (by protocol)", "values": [{"smiles": "Cc1nn2c(=O)cc(CN(C)c3ccccc3)nc2s1", "survival": "135% (inactive)"}, {"smiles": "COc1ccc(CCNc2nc(-c3ccc(F)cc3)cc(C(F)(F)F)n2)cc1OC", "survival": "109% (inactive)"}, {"smiles": "Cc1cccc(CCNC(=O)c2cc3c(s2)-c2c(C)cccc2OC3)c1", "survival": "83% (inactive)"}, {"smiles": "CCOC(=O)c1ccc(CN(Cc2ccccc2C)S(=O)(=O)c2ccc(F)c(C(=O)Nc3cccc(OC)c3)c2)cc1", "survival": "75% (inactive)"}, {"smiles": "O=c1oc2ccccc2n1CCCOc1ccccc1Cl", "survival": "3% (active)"}, {"smiles": "COC(=O)c1c(NC(=O)c2nc(SCc3cccc(C)c3)ncc2Cl)sc2c1CCCC2", "survival": "113% (inactive)"}, {"smiles": "COc1cc2c(cc1OC)C(COc1ccc3c(C)cc(=O)oc3c1)N(C(=O)c1ccc(C)c(C)c1)CC2", "note": "(configuration not stated)", "survival": "74% (inactive)"}, {"smiles": "CCCn1c2ccccc2c2cnn(CC(=O)NCC3CCN(Cc4ccc(C)cc4)CC3)c(=O)c21", "survival": "17% (active)"}, {"smiles": "O=C(NN=C1CCCCC1)c1n[nH]c2c1CCC2", "survival": "97% (inactive)"}, {"smiles": "CC1(C)OC(c2ccccc2)CC1=O", "note": "(configuration not stated)", "survival": "110% (inactive)"}, {"smiles": "Cc1cc2oc(C(=O)Nc3sc4c(c3C(=O)NCC3CCCO3)CCCC4)cc(=O)c2cc1C", "note": "(configuration not stated)", "survival": "47% (active)"}, {"smiles": "Cc1c(NC(=O)c2cc(-c3ccc(O)cc3)on2)c(=O)n(-c2ccccc2)n1C", "survival": "169% (inactive)"}, {"smiles": "Cc1ccc(-c2cn3c(n2)sc2cc(C(=O)NCc4cccs4)ccc23)cc1", "survival": "78% (inactive)"}, {"smiles": "Cc1cc(Br)ccc1NC(=O)CCS(=O)(=O)c1cccc2nonc12", "survival": "83% (inactive)"}, {"smiles": "Cn1c(/C(C#N)=C/c2ccccc2Br)nc2ccccc21", "survival": "79% (inactive)"}, {"smiles": "O=C(NCC(c1cccnc1)N1CCc2ccccc21)c1cccc(Br)c1", "note": "(configuration not stated)", "survival": "41% (active)"}, {"smiles": "COc1ccc(Cl)cc1NC(=O)CCCn1c(=O)c2cccn2c2cccnc21", "survival": "87% (inactive)"}, {"smiles": "COc1ccc(CN(C)c2ccc(-c3nc(-c4ccc(OC)c(OC)c4)no3)cc2[N+](=O)[O-])cc1", "survival": "62% (inactive)"}, {"smiles": "Cc1ccc(CN(Cc2ccco2)C(=O)c2oc3c(C)c(C)ccc3c2C)cc1", "survival": "50% (inactive)"}, {"smiles": "CCOC(=O)c1c(C)[nH]c(C)c1S(=O)(=O)N(C)CC(=O)Nc1cc(Cl)ccc1OC", "survival": "117% (inactive)"}, {"smiles": "COc1cc(NC(=O)N2CCC(CN3CCc4ccccc4C3)CC2)cc(OC)c1", "survival": "70% (inactive)"}, {"smiles": "CSc1ccc(CNC(=O)Cn2c(-c3cccs3)cc3cc(F)ccc32)cc1", "survival": "101% (inactive)"}, {"smiles": "COC(=O)CN1C(=O)C(C)(C)c2cc(S(=O)(=O)Nc3ccc(Br)cc3F)ccc21", "survival": "90% (inactive)"}, {"smiles": "Cc1ccc(OCCOCCn2c(-c3ccc(Cl)cc3)nc3ccccc3c2=O)cc1", "survival": "39% (active)"}, {"smiles": "Cc1ccc(C2=NC(c3ccccc3)=Nc3ccc(Cl)cc3N2)cc1", "survival": "89% (inactive)"}, {"smiles": "CCN(C(=O)CCc1nc(-c2ccc(C)cc2)no1)c1cccc(Cl)c1", "survival": "-5% (active)"}, {"smiles": "O=C(CCn1cnc2ccccc2c1=O)NCc1ccccc1", "survival": "109% (inactive)"}, {"smiles": "CCn1c(=O)n(-c2ccc(F)cc2)c(=O)c2sc3ccccc3c21", "survival": "88% (inactive)"}, {"smiles": "COc1ccc(NC(=O)CCS(=O)(=O)c2ccc3nc(C)sc3c2)cc1Cl", "survival": "44% (inactive)"}, {"smiles": "CCOC(=O)c1c(-c2ccccc2)csc1NC(=O)c1cc(-c2ccc(C)c(F)c2)on1", "survival": "52% (active)"}, {"smiles": "Cc1nn(-c2ccc(N3CCOCC3)nn2)c(C)c1CCC(=O)NCc1ccc(Cl)cc1", "survival": "107% (inactive)"}, {"smiles": "Cc1ccc(-n2ncc3c(Nc4ccc(Oc5ccccc5)cc4)ncnc32)cc1", "survival": "68% (inactive)"}, {"smiles": "COc1ccc(S(=O)(=O)N2CCC(c3ccncc3)CC2)cc1Cl", "survival": "124% (inactive)"}, {"smiles": "CCn1c(=O)cc(SCC(=O)NCc2ccc(C)cc2)c2ccccc21", "survival": "84% (inactive)"}, {"smiles": "Cc1cc(C)cc(NC(=O)CCc2c(C)nc3c(c2C)c(=O)n(C)c(=O)n3C)c1", "survival": "64% (inactive)"}, {"smiles": "CCOc1ccccc1CNC(=O)CC(C)n1ccc(C)n1", "note": "(configuration not stated)", "survival": "77% (inactive)"}, {"smiles": "N#CCSc1nc(N)cc(N)n1", "survival": "52% (active)"}, {"smiles": "O=C(O)c1ccc(N2CCOCC2)cc1", "survival": "80% (inactive)"}, {"smiles": "O=C(NCCc1ccc(Cl)cc1)c1ccc(CS(=O)Cc2cccc(Cl)c2)o1", "note": "(configuration not stated)", "survival": "38% (active)"}, {"smiles": "CCc1c(C)sc(NC(=O)c2cc(-c3ccc(OC)c(OC)c3)on2)c1C#N", "survival": "149% (inactive)"}, {"smiles": "CC(=O)c1cc(-c2ccc(F)cc2)n(CC(=O)NC2CCC(C)CC2)c1C", "note": "(configuration not stated)", "survival": "67% (inactive)"}, {"smiles": "O=c1oc2c(F)cc(F)cc2cc1S(=O)(=O)c1ccc(F)cc1", "survival": "60% (inactive)"}, {"smiles": "Cc1cc(C)cc(NC(=O)CCn2cnc3ccccc3c2=O)c1", "survival": "77% (inactive)"}, {"smiles": "COc1ccc2c(Sc3ccc(C)cc3)c(C(=O)NC(C)C)[nH]c2c1", "survival": "86% (inactive)"}, {"smiles": "COc1ccc(NC(=O)c2sc3nc(C)c(C(=O)Nc4ccc(Cl)cc4)c(-c4ccc(Br)cc4)c3c2N)cc1", "survival": "57% (inactive)"}, {"smiles": "COc1cccc(NC(=O)Cn2nnc(C(=O)NCCc3ccccc3)c2N)c1", "survival": "144% (inactive)"}, {"smiles": "CCc1ccc(C(=O)c2cn(CC(=O)Nc3cc(OC)cc(OC)c3)c3ccc(CC)cc3c2=O)cc1", "survival": "84% (inactive)"}, {"smiles": "O=CN1CCN(C(=O)c2ccc(F)cc2)CC1", "survival": "78% (inactive)"}, {"smiles": "CCOC(=O)c1c(C)[nH]c(CCC(=O)NCc2ccc(N(C)C)cc2)c1C", "survival": "83% (inactive)"}, {"smiles": "Cc1ccc(C)c(N2CCN(C(=O)c3ccc(NC(=O)c4nsc5ccccc45)cc3)CC2)c1", "survival": "67% (inactive)"}, {"smiles": "COc1ccc(OC)c(NC(=O)CCn2cnnn2)c1", "survival": "80% (inactive)"}, {"smiles": "Cc1oc(-c2cccc(Cl)c2)nc1CN1CCC(C(=O)NCCc2ccc(Cl)cc2)CC1", "survival": "87% (inactive)"}, {"smiles": "CN1C(=O)C2(c3ccccc31)N(c1ccccc1)C(=O)CS2(=O)=O", "note": "(configuration not stated)", "survival": "91% (inactive)"}, {"smiles": "O=C(Cn1cnc2nc3c(cc2c1=O)CCCC3)Nc1ccc(F)cc1Cl", "survival": "88% (inactive)"}, {"smiles": "CCCCNC(=O)C1(NC(=O)Nc2ccccc2)CCCCC1", "survival": "74% (inactive)"}, {"smiles": "Cc1ccc(Nc2c3c(nc4nc(-c5cccs5)nn24)CCCC3)cc1F", "survival": "20% (active)"}, {"smiles": "COc1ccc(CNCCC(c2ccccc2)c2ccc3c(c2)OCO3)cc1", "note": "(configuration not stated)", "survival": "-14% (active)"}]}]}
